Data from PubChem BioAssay AID1159580 (chemical genetic matrix, 2015).
The whole screen tested about 5,500 compounds, of which about 2,000 (36%) were called active. Another 18% or so got no clear call; they are omitted. Cut-off read from the data, not from the text of the source: active = normalized growth mostly below about 0.91 (no sharp cut-off); inconclusive = no clear call, values can overlap the other calls; inactive = mostly above about 0.92. This is one part of the list.

Assay: chemical genetic growth profiling, strain panel (AID 1159580);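 note: tested at 20 µM; growth read once vehicle control cultures reached saturation at 30 °C; 1 = growth at the plate median or of vehicle wells; lower values mean less growth of the strain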
Details: S. cerevisiae deletion strains, growth OD

Measured: normalized growth

N#Cc1c2ccccc2nc2ccccc12
active: locus YAR019C, strain CDC15, stronger effect = lower value 0.818 | locus YBL105C, strain PKC1, stronger effect = lower value 0.834 | locus YBR135W, strain CKS1, stronger effect = lower value 0.808 | locus YBR136W, strain MEC1, stronger effect = lower value 0.827 | locus YBR160W, strain CDC28, stronger effect = lower value 0.823 | locus YDL017W, strain CDC7, stronger effect = lower value 0.834 | locus YDL028C, strain MPS1, stronger effect = lower value 0.825 | locus YDL101C, strain DUN1, stronger effect = lower value 0.832 | locus YDL108W, strain KIN28, stronger effect = lower value 0.826 | locus YDR052C, strain DBF4, stronger effect = lower value 0.829 | locus YDR054C, strain cdc34, stronger effect = lower value 0.781 | locus YDR226W, strain ADK1, stronger effect = lower value 0.825 | locus YDR477W, strain SNF1, stronger effect = lower value 0.678 | locus YER133W, strain GLC7, stronger effect = lower value 0.717 | locus YFL009W, strain cdc4, stronger effect = lower value 0.813 | locus YFL029C, strain CAK1, stronger effect = lower value 0.813 | locus YFR003C, strain YPI1, stronger effect = lower value 0.831 | locus YFR028C, strain CDC14, stronger effect = lower value 0.832 | locus YGR092W, strain DBF2, stronger effect = lower value 0.196 | locus YHR030C, strain SLT2, stronger effect = lower value 0.693 | locus YIL147C, strain SLN1, stronger effect = lower value 0.822 | locus YJL157C, strain FAR1, stronger effect = lower value 0.675 | locus YJR016C, strain ILV3, stronger effect = lower value 0.816 | locus YKL048C, strain ELM1, stronger effect = lower value 0.746 | locus YKL193C, strain SDS22, stronger effect = lower value 0.803 | locus YKL203C, strain TOR2, stronger effect = lower value 0.693 | locus YLR113W, strain HOG1, stronger effect = lower value 0.638 | locus YLR403W, strain SFP1, stronger effect = lower value 0.605 | locus YMR001C, strain CDC5, stronger effect = lower value 0.818 | locus YMR277W, strain FCP1, stronger effect = lower value 0.817 | locus YNL006W, strain LST8, stronger effect = lower value 0.829 | locus YNL161W, strain CBK1, stronger effect = lower value 0.823 | locus YNL207W, strain RIO2, stronger effect = lower value 0.822 | locus YNL222W, strain SSU72, stronger effect = lower value 0.825 | locus YOL078W, strain AVO1, stronger effect = lower value 0.803 | locus YOR061W, strain CKA2, stronger effect = lower value 0.677 | locus YOR329C, strain SCD5, stronger effect = lower value 0.829 | locus YPL031C, strain PHO85, stronger effect = lower value 0.616 | locus YPL153C, strain RAD53, stronger effect = lower value 0.659 | locus YPL209C, strain IPL1, stronger effect = lower value 0.833 | locus YPL256C, strain CLN2, stronger effect = lower value 0.708 | locus YPR025C, strain CCL1, stronger effect = lower value 0.82 | locus YPR106W, strain ISR1, stronger effect = lower value 0.862 | locus YPR111W, strain DBF20, stronger effect = lower value 0.843 | strain NNK1, stronger effect = lower value 0.846 | strain TSCII, stronger effect = lower value 0.811
inactive: locus YDL132W, strain cdc53, stronger effect = lower value 0.885 | locus YDL214C, strain PRR2, stronger effect = lower value 0.743 | locus YER123W, strain YCK3, stronger effect = lower value 0.678 | locus YFR019W, strain FAB1, stronger effect = lower value 0.844 | locus YGR040W, strain KSS1, stronger effect = lower value 0.716 | locus YGR052W, strain FMP48, stronger effect = lower value 0.736 | locus YHR079C, strain IRE1, stronger effect = lower value 0.599 | locus YHR082C, strain KSP1, stronger effect = lower value 0.72 | locus YHR205W, strain SCH9, stronger effect = lower value 0.807 | locus YJL095W, strain BCK1, stronger effect = lower value 0.561 | locus YJL128C, strain PBS2, stronger effect = lower value 0.87 | locus YJR066W, strain TOR1 (second series), stronger effect = lower value 0.728 | locus YJR066W, strain TOR1, stronger effect = lower value 0.615 | locus YKL067W, strain YNK1, stronger effect = lower value 0.744 | locus YKL101W, strain HSL1, stronger effect = lower value 0.761 | locus YLR133W, strain CKI1, stronger effect = lower value 0.737 | locus YML070W, strain DAK1, stronger effect = lower value 0.726 | locus YMR205C, strain PFK2 (second series), stronger effect = lower value 0.761 | locus YNL020C, strain ARK1, stronger effect = lower value 0.717 | locus YNL183C, strain NPR1, stronger effect = lower value 0.584 | locus YNL307C, strain MCK1 (second series), stronger effect = lower value 0.649 | locus YOL136C, strain PFK27, stronger effect = lower value 0.742 | locus YOR119C, strain RIO1, stronger effect = lower value 0.749 | locus YOR231W, strain MKK1, stronger effect = lower value 0.587 | locus YPL204W, strain HRR25, stronger effect = lower value 0.693
